± gives the standard deviation of the averaged measurements. In all, about 25,000 sequences were measured (“ln(normalized median fluorescence intensity)”: median about 7.9, highest 2% from about 11 on). The list comes from a sample in which the highest values are over-represented; it also holds similar and randomly drawn sequences.
test system: PfAP2-I AP2 domain 3 (GST-tagged); assay: gcPBM binding intensity (ln(normalized median fluorescence intensity)); higher = stronger DNA binding
Summary of the method: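 Binding intensity is defined as the maximum Masliner-normalised natural-log median intensity across replicate spots for either probe orientation. It was measured on an Agilent 4 × 180k array of primer-extended double-stranded 36-bp intergenic genomic probes and negative controls, to which GST-tagged P. falciparum DNA-binding domains made in E. coli were applied for 1 h in 1× PBS with 1% milk, 0.2 mg/ml BSA, 0.5% salmon testes DNA and 0.03% Triton X-100. Detection was by Alexa488 anti-GST antibody and scanning at 488 nm.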

Row | Sequence | gcPBM binding intensity (ln)
1 | TTCATTTTTTGCTTTCAACACACATACAATATATAT [CACACA_site9369] | 8.01 ± 0.49
2 | AACATTTCCTTTCTGTGTACATATAAACCCATCTAT [XGTACX_site2071] | 8.13 ± 0.64
3 | GAAAATATTATAGCACCACACACTTATTTTATATAT [CACACA_site2265] | 10.5 ± 0.71
4 | AAATTTATTATATATACATGCAATCATAAATAATGT [TGCATGCA_site539] | 7.68 ± 0.48
5 | ATTTTACATATTTGCACACATATATTTAAATACATA [CACACA_site4627] | 9.85 ± 0.28
6 | TAAAAAATAAAATACACACACATATTTATATTTATA [CACACA_site6737] | 7.41 ± 0.4
7 | TATTCGTGCAATAGTAGTACACTTATAAATTATTCT [XGTACX_site4899] | 10.7 ± 0.61
8 | ATTTTTTCTAATGGGTGTACTGAAACGTATTTTATT [XGTACX_site6573] | 8.16 ± 0.58
9 | TATATATATATATAGGTGCAATATTGAAAAAATATC [GTGCAC_site9535] | 11.3 ± 0.47
10 | TGTTTTATTTTATTAGTGCATTTTTATTTATAATAG [GTGCAC_site9453] | 9.77 ± 0.2
11 | ATATATCATATTATAGTGCATTTATAATAATATTAT | 10.8 ± 0.13
12 | ATTATTATTATATTTTGTACATATGTAACAATATAT [XGTACX_site5780] | 7.83 ± 0.47
13 | TTACAAGTAAAAGGTACACACATTATATATACAAAT [CACACA_site8290] | 7.97 ± 0.55
14 | AATGCACTATTTAAAAGTACACATAAGAAAAGCATA [XGTACX_site1739] | 9.24 ± 0.28
15 | AAGAAAAGCATAGATGCACACATATATATATATATA [CACACA_site8675] | 9.485 ± 0.078
16 | ATTTCTTTTTTATTGAGTACATATGACCATGTTCAA [XGTACX_site5365] | 8.14 ± 0.38
17 | AGAAAAATAAACAAATGTACAAATTATTACTATATA [XGTACX_site1087] | 7.63 ± 0.34
18 | TATTATAATATATTTGTGCACATAATACCTCCGCTA [GTGCAC_site9570] | 10.7 ± 0.18
19 | TCTCCACCTCTCTTGGTGCGTTATACCCTCGAGGCT | 11.3 ± 0.54
20 | GAAATTTGTTATTGCACACAAATTTTTCTTTTTTTA [CACACA_site2339] | 10.14 ± 0.028
21 | TTTTTTAAAATATGGACACACATATATATATATGTA [CACACA_site2784] | 7.67 ± 0.3
22 | TTGTTGTGTATTATCGTGCACATAATATAAAAGATT | 11.11 ± 0.078
23 | AATAAAATAAATATATGTACATATATATAACCATTA [XGTACX_site5549] | 7.59 ± 0.38
24 | GCACATATGAATATAATACACACTTGTATTATTAAT [CACACA_site1841] | 8.1 ± 0.52

Row | Sequence | gcPBM binding intensity (ln)
25 | TTTCATATTTTGTCCTGTTTTTTTTTTTTTTTTCTT [CACACA_negctrl_site993] | 7.53 ± 0.59
26 | TTTGAATACTGAATGGTGCAAATTGTTCTCCCCATG | 10.9 ± 0.61
27 | TTTCACTACACAAATACACACAAAAATATATGTGCA [CACACA_site2632] | 7.91 ± 0.54
28 | CCATTTGATAATAATGCACACCACATATATTTATAT [CACACA_site9002] | 11 ± 0.4
29 | TATATGAACTTATATACACACCATTTTTGTAAATCT [CACACA_site4547] | 7.62 ± 0.54
30 | TCTAATTTAAAATACACACACATATCTATAATATAT [CACACA_site7029] | 7.63 ± 0.28
31 | AAAAAAAAAAATATAACACACAAAAAATTGTATCGA [CACACA_site1144] | 7.53 ± 0.26
32 | CTTATAAGAATACTAGTGCACATAATTTAACGAAAA | 11 ± 0.59
33 | AATATAAATAAAAACACACACAATGGTACATATATA [CACACA_site3671] | 7.84 ± 0.54
34 | AGAGATACATAAAAAAGTACATATAAAATTTAGGAA [XGTACX_site7201] | 7.96 ± 0.19
35 | GTTTATTTATTTTATGTGCACATATAACAAAAAAAA | 10.36 ± 0.028
36 | ACATATAAATATTGTGTGCACACACATAATATATAT | 10.2 ± 0.18
37 | TTATTATTATTACTAGTGCATTAATTATATATGTAA | 11.6 ± 0.49
38 | GCTTATATTAATAAGGTGCTTTTTATTTCGTGTGTA [GTGCAC_site9649] | 9.06 ± 0.15
39 | AATTTAAAGTTTTTTTTTTTTTTTTTTTTTTTTTTG [CACACA_negctrl_site1082] | 7.39 ± 0.31
40 | TAAAAAATTAATAAAGTGCATAAATATTACAATATT | 10.3 ± 0.4
41 | TTTTCTTGGTTCAGTGTGCACTTATATATATATATA | 10.3 ± 0.2
42 | TATTTTAAAACAAAAATATAATTTCATAAAAATATA [CACACA_negctrl_site394] | 7.2 ± 0.47
43 | TTTATGTATTTTTATGCACACATGCGTGGCTTATAT [CACACA_site4374] | 10.79 ± 0.064
44 | AAGGAAAAAACAAATACACACAAAAACGCATTATAA [CACACA_site3466] | 7.87 ± 0.71
45 | ATATATTTATTTTGTGCACACAACGCAAACCTTTTA [CACACA_site3508] | 10.98 ± 0.092
46 | TAATTAGATTATTTTTGTACATATTATTATAGGTTA [XGTACX_site2077] | 7.59 ± 0.26
47 | TTTATTTTATTCACTATCATAAGCAAAACTTAAACA [GTGCAC_negctrl_site287] | 7.6 ± 0.4
48 | TTTTATTGTTTTTTTTTTTTTTCTTTTTTTTTTTTT [CACACA_negctrl_site1094] | 7.91 ± 0.46

Row | Sequence | gcPBM binding intensity (ln)
49 | AAAAACAAACTGTGCATGCACCAAAAAAAAAAAAAA | 10.4 ± 0.35
50 | TAGAAACTATGTAATGCACACCAAAATAAAATTATT [CACACA_site8578] | 10.4 ± 0.33
51 | ATTTTATATACAAAATGTACATATTTATTATATATG [XGTACX_site6732] | 7.74 ± 0.5
52 | TAAAAAATTTTCGCGTGTACGCAAGAAAAAAAAAAT [XGTACX_site3058] | 8.04 ± 0.72
53 | AATCAATTAATATTAGCATAAAATTTTATTATTTTG [XGTACX_negctrl_site479] | 7.46 ± 0.71
54 | ATTAATAAAAAATTTTAAAAAATAAATAAAATAAAA [TGCATGCA_negctrl_site113] | 7.58 ± 0.42
55 | TGTTAAAATTATTTGGTGCACTTGTTTTACCTTATT | 10.8 ± 0.48
56 | TAATAAAATATGTACGTGCACATAATTATACTAAAA | 10.3 ± 0.18
57 | TAATAATTTATAATAGTGCATTTGATTTTAAAAATA | 9.81 ± 0.51
58 | AAAAAAAATTATATTTGTACGCATTAAAAAATCTAA [XGTACX_site1616] | 7.64 ± 0.26
59 | CGTTGGTATTAAAAGGTGCAATGAAATAATATATTA | 10.8 ± 0.63
60 | ATCTATATTATTTCTACACACATATCTATAATATGT [CACACA_site7561] | 7.85 ± 0.72
61 | ATGTTATTAATAATTGCACACATTTTTTTTTTTTTT [CACACA_site3920] | 9.12 ± 0.23
62 | TGTTTTTTTATTTTCACACATAATCCAATTATACAT [CACACA_site6070] | 8.22 ± 0.55
63 | ATAATAATAAAATATATATACAAAGGTGAAATTATA [TGCATGCA_negctrl_site197] | 7.96 ± 0.58
64 | TGTCGGCTTAGATTAGTGCACTGAAAAATGAAGTAT [GTGCAC_site9919] | 11.8 ± 0.28
65 | AAAGTGTTAACCTAATCTTTAGTTTTTAAACAATAT [CACACA_negctrl_site841] | 7.49 ± 0.59
66 | TAAATAGTTATAAAAGTGCAAAAAAAAAAAAAAAAA [GTGCAC_site9550] | 10.1 ± 0.53
67 | GTTAATCACCATGTGGTGCATATAAGGGCATATTAT [GTGCAC_site9748] | 11 ± 0.55
68 | TCGAACATTAACATAACACACATATATATATATATA [CACACA_site2900] | 9.27 ± 0.29
69 | TTAAAAGAATATAATGCACACATTATTTTATTTTAT [CACACA_site3772] | 10.9 ± 0.73
70 | TTTTTGTTATTTTTAGTGCACATTTAAGGGTGTATT | 11.4 ± 0.53
71 | TATCCATTTCTTTATGTGCACATTAAATATATTTGT | 10.2 ± 0.4
72 | GATATATAATATAATACACACATTTTATGAATGTAA [CACACA_site24] | 7.66 ± 0.32

Row | Sequence | gcPBM binding intensity (ln)
73 | TTTATACATACATTCGTGCACATACGTATAACATAT | 11.2 ± 0.19
74 | ATTTTAAAAAGGATAGTGCAAATGTTAAAATAGGAC | 10.6 ± 0.3
75 | GGAAATTTCAATATTTGTACATATATATATATATAT [XGTACX_site3222] | 9.56 ± 0.6
76 | TGTAAATTATAACGTGCACACATATTTAAAATGAAA [CACACA_site8915] | 11.2 ± 0.15
77 | TTAAAATGAAGAAGTGCACACATATATATATTTATA [CACACA_site8063] | 9.67 ± 0.18
78 | TATATATATATATATGTGCACATTTTATTAAAATGT | 9.87 ± 0.15
79 | AGGAGGATGCATATGGCACACATTATGAAACTGTCG [CACACA_site299] | 9.11 ± 1
80 | TTTATTTATATAATTACACACATATATACGCAAATG [CACACA_site2794] | 7.78 ± 0.31
81 | TATATAAATTTAATAACACACATATAAAAATGAATT [CACACA_site2366] | 7.61 ± 0.55
82 | GATTAACAACATATTAGTACATATATTATATATATA [XGTACX_site7646] | 8.61 ± 0.23
83 | AATATTTATATTTACACACACATAATACCTATATGT [CACACA_site6167] | 7.83 ± 0.42
84 | AATTAAATTACTTATACACACATAAAATGTCTGTAT [CACACA_site997] | 7.76 ± 0.34
85 | TATATAGATATGATAGTGCATTTTTAGAAAACATAA [GTGCAC_site9962] | 9.44 ± 0.14
86 | TTTATATCATTACAAGTGCATATCATCATAAATTCT [GTGCAC_site9878] | 8.81 ± 0.3
87 | CATATAAAAATATATGCACACAAATAAAAAATTATA [CACACA_site9210] | 8.94 ± 0.39
88 | AATACTTTTTATTTAGTGCATAAGAAAATATAAATC [GTGCAC_site9875] | 10.9 ± 0.44
89 | ATATATTAAAAGGATTAGGAAAAAATATGATTTATC [TGCATGCA_negctrl_site405] | 7.55 ± 0.78
90 | TTTTGTTATAAATAATGTACATATTTATTTAAAATT [XGTACX_site6610] | 7.69 ± 0.38
91 | TGTAAATAATATAATAGTACGCATATTTTTATTGAA [XGTACX_site284] | 7.87 ± 0.17
92 | CTACCTTTAATATATACACACACATAAAAAAAATAT [CACACA_site8548] | 8.05 ± 0.28
93 | TTTTTTTGTTGTTGTTGTACGATATTTTCCTTATCA [XGTACX_site2375] | 7.93 ± 0.54
